In PubChem BioAssay (NCI):
This is part of a sample that, as a whole, favours compounds with a hit. Of some 83,000 tested, about 20% had one in any assay.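 Step 1: grow cells in 96-well plates. Step 2: add test compound at a single concentration. Step 3: incubate 48 h. Step 4: record percent growth.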 The source made the active and inactive calls. How the source made its calls: active means growth percent below 10; inactive means the rest.

system: SF-268 CNS; assay: NCI-60 one-dose screen, 48 h (100 = growth as untreated, 0 = no growth, -100 = all killed); conditions: 10 µM

Row | SMILES | growth
1 | O=C(/C=C/c1ccco1)c1nc2ccccc2n1Cc1ccc(Br)cc1 | 45.4% (inactive)
2 | O=C(/C=C/c1ccco1)c1nc2ccccc2n1Cc1ccc(F)cc1 | 63.4% (inactive)
3 | COc1cc2cc(C(=O)N3C[C@@H](CCl)c4c3cc(OC(=O)N3CCN(C)[C@@H]5CSSC[C@@H]53)c3ccccc43)[nH]c2c(OC)c1OC | -17.8% (active)
4 | C#CC[Se]C(=O)c1ccc2n[se]nc2c1 | 89.4% (inactive)
5 | O=C(/C=C/c1ccc(Cl)cc1Cl)c1nc2ccccc2n1Cc1ccc(F)cc1 | 49.9% (inactive)
6 | O=C(/C=C/c1ccc(Cl)cc1)c1nc2ccccc2n1Cc1ccc(Br)cc1 | 75.3% (inactive)
7 | CCOP(=O)(OCC)C(NC(C)=O)C(=O)SCCN (stereo unspecified) | 125% (inactive)
8 | COc1cc2cc(C(=O)N3C[C@@H](CCl)c4c3cc(OC(=O)N3CCN(C)[C@@H]5CSSC[C@H]53)c3ccccc43)[nH]c2c(OC)c1OC | 2.46% (active)
9 | COc1ccc2cc([C@H](C)C(=O)[Se]CCC#N)ccc2c1 | -45.8% (active)
10 | CC12OOC(C)(OO1)C2CCC(=O)OCCNc1ccnc2cc(Cl)ccc12 (stereo unspecified) | 97% (inactive)
11 | CC(C)N=C([Se])NC(=O)c1cccs1 | 59.4% (inactive)
12 | Cc1ccc2[nH]c(=S)n(-c3ccc(F)cc3)c(=O)c2c1 | 106% (inactive)
13 | CCOC(=O)C1=C(Nc2ccccc2)C(=O)OC12C(=O)Nc1ccccc12 (stereo unspecified) | 95.7% (inactive)
14 | CC12CCC3(CCC(=O)NCCCNc4ccnc5cc(Cl)ccc45)[C@@](C)(OO[C@]3(C)O1)O2 | 5.01% (active)
15 | CC[C@]12C=CCN3CC[C@@]4(c5ccc(OC)cc5N(C)[C@H]4[C@@](O)(C(=O)OC)[C@@H]1OC(=O)CCCC[P+](C1CCCCC1)(C1CCCCC1)C1CCCCC1)[C@@H]32 | -70.5% (active)
16 | CC(=O)Oc1ccccc1C(=O)[Se]C(=NC(C)C)NC(C)C | -30.9% (active)

Row | SMILES | growth
17 | COCCOCCOCCOc1ccc(-n2cc(CCCN(CCNc3ccnc4cc(Cl)ccc34)C(=O)CCC(=O)O[C@@H]3O[C@@H]4OC5(C)CC[C@H]6[C@H](C)CC[C@@H]([C@H]3C)[C@@]46OO5)nn2)cc1 | 56.9% (inactive)
18 | C[C@H]1[C@@H](CC(=O)N[C@@H](Cc2coc3ccccc23)B(O)O)O[C@@H]2OC3(C)CC[C@H]4[C@H](C)CC[C@@H]1[C@@]24OO3 | 20.4% (inactive)
19 | COP(=O)(CC(F)(F)C(F)(F)F)OC | 88.4% (inactive)
20 | CC12OOC(C)(OO1)C2CCC(=O)NCCNc1ccnc2cc(Cl)ccc12 (stereo unspecified) | 95.6% (inactive)
21 | CC[C@]12C=CCN3CC[C@@]4(c5ccc(OC)cc5N(C)[C@H]4[C@@](O)(C(=O)OC)[C@@H]1OC(=O)CCC[P+](c1ccc(C)cc1)(c1ccc(C)cc1)c1ccc(C)cc1)[C@@H]32 | -46.3% (active)
22 | CC(C)N=C([Se])NC(=O)c1ccccc1 | 14.3% (inactive)
23 | CC[C@]12C=CCN3CC[C@@]4(c5ccc(OC)cc5N(C)[C@H]4[C@@](O)(C(=O)OC)[C@@H]1OC(=O)CCC[P+](C1CCCCC1)(C1CCCCC1)C1CCCCC1)[C@@H]32 | -54.1% (active)
24 | CC1=C(COCCOC(=O)c2ccc(S(=O)(=O)F)cc2)C2=C(C)C3(CC3)[C@@](C)(O)C(=O)C2=C1 | 12.9% (inactive)
25 | CC[C@]12C=CCN3CC[C@@]4(c5ccc(OC)cc5N(C)[C@H]4[C@@](O)(C(=O)OC)[C@@H]1OC(=O)CCCC[P+](c1ccc(OC)cc1)(c1ccc(OC)cc1)c1ccc(OC)cc1)[C@@H]32 | -38.1% (active)
26 | CC1=C(CCC=NNC(N)=O)C2=C(C)C3(CC3)[C@@](C)(O)C(=O)C2=C1 | -31.4% (active)
27 | CC[C@@]12CC(C(=O)OC)=C3Nc4cc5c(cc4[C@@]34CCN(C[C@H]3O[C@H]31)[C@@H]24)[C@@H]1[C@H](O5)[C@@H](O)[C@@]2(CC)CC(C(=O)OC)=C3Nc4cc(OC)ccc4[C@@]34CCN1[C@@H]24 | 38.5% (inactive)
28 | CCOP(=O)(CC(F)(F)C(F)(F)F)OCC | 80.4% (inactive)
29 | CC1=C2C(=C[C@@](C)(COP(=O)(Oc3ccccc3)Oc3ccccc3)[C@@H]2O)C(=O)[C@@](C)(O)C12CC2 | -74.3% (active)
30 | CC(=O)Oc1ccccc1C(=O)NC([Se])=NC1CCCCC1 | 66.1% (inactive)
31 | C[C@H]1[C@H](OC(=O)CCC(=O)N(CCCc2cn(-c3ccc(CN4CCOCC4)cc3)nn2)CCNc2ccnc3cc(Cl)ccc23)O[C@@H]2OC3(C)CC[C@H]4[C@H](C)CC[C@@H]1[C@@]24OO3 | 50.1% (inactive)
